Bioassay records as filed in PubChem.
Pf growth 96h: P. falciparum growth inhibition at 96 hour, primary screen for plastid delayed-death inhibitors; P. falciparum luciferase reporter growth, 96 h; Potency, µM (highest dose often 28.7 µM), most hits filed as inhibitors; actives 6.9% (n = 320,000)
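96 h incubation, 37 C, 5% CO2, of luciferase-reporter P. falciparum-infected RBCs (2% hematocrit, 0.05% parasitemia final) with test compounds; endpoint luminescence.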
AmpC no deterg: AmpC beta-lactamase inhibition without detergent | actives 0.52% (n = 330,000) | AmpC nitrocefin hydrolysis, absorbance 480 nm, 0.0001% Triton | Potency, µM (doses to about 57.1 µM), usual class: inhibitors; further: nearly all actives have a fitted effect of over 20% in size
Target sequence (P00811 whole entry, looked up): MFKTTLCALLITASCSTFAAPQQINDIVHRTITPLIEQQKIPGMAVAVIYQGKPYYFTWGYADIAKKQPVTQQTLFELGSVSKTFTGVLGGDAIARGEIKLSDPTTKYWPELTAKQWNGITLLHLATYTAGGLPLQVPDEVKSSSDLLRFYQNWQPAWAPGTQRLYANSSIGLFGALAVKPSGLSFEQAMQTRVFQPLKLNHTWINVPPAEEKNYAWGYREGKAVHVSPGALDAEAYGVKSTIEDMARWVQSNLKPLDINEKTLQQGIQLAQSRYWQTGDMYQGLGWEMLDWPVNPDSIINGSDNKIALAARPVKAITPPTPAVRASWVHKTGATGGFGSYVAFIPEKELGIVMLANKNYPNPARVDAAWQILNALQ
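20 mM phosphate pH 7.0 + 0.01% (detergent screen) or 0.0001% Triton X-100; 5.3 nM AmpC reagent; cpd preinc 15 min RT; nitrocefin (800 uM stock) to start; A480 q20 s × 4 min; Activity was normalised to no-enzyme and no-compound control wells.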
Sm TGR block: inhibitors of Schistosoma mansoni thioredoxin glutathione reductase | Q962Y6 | purified TGR, DTNB reduction, TNB absorbance 405 nm | Potency, µM (top dose mostly 114 µM), hits mostly inhibitors | actives 3% (n = 360,000); further: nearly all actives have a fitted effect of over 60% in size
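TGR 20 nM + NADPH 100 uM (dispensed conc.), cpd preinc 15 min RT; start with NADPH (500 uM addition) then DTNB (15 mM addition). Kinetic TNB absorbance, 405 nm filter. Four-parameter Hill fit across titration.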
SARS PLpro yeast: blocks SARS-CoV papain-like protease in a yeast assay | actives 0.19% (n = 330,000) | Potency, µM (doses to about 32.9 µM), most hits filed as activators | S. cerevisiae expressing SARS-CoV PLpro, growth rescue; calls by dose curve; further: nearly all actives have a fitted effect of over 55% in size
AmpC detergent: blocks E. coli AmpC beta-lactamase in detergent assay. P00811. AmpC hydrolysis of nitrocefin, absorbance 480 nm, 0.01% Triton. Potency, µM (doses to about 114 µM), most hits filed as inhibitors. actives 0.041% (n = 370,000). AID 485294; further: nearly all actives have a fitted effect of over 25% in size
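20 mM phosphate pH 7.0 + 0.01% (detergent screen) or 0.0001% Triton X-100; 5.3 nM AmpC reagent; cpd preinc 15 min RT; nitrocefin (800 uM stock) to start; A480 q20 s × 4 min; Activity was normalised to no-enzyme and no-compound control wells.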
Pf growth 48h: P. falciparum growth inhibition at 48 hours (one generation). P. falciparum luciferase growth in erythrocytes, 48 h. Potency, µM (titrated, usually from 28.7 µM), hits mostly inhibitors. actives 5.9% (n = 310,000). AID 504832
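Parasite viability was followed by luminescence of a genomically integrated firefly luciferase. Cultures held 0.1% parasitemia at 2% hematocrit (final), incubated under 5% CO2 at 37 C.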
Large screens that a line does not name were inactive. This is a sample that favours compounds with a hit; in the whole collection about 12% have one here. Unless noted, the call rests on the fitted dose curve; in most records, active means well fitted curve in the direction sought with a large enough effect; inconclusive means small, poorly fitted or top-dose-only effect, or another doubt; inactive means no such curve, though single readings can be large; an effect the other way counts as inactive or inconclusive.

Cc1onc(-c2ccccc2Cl)c1C(=O)Nc1ccc(N2CCOCC2)cc1	Pf growth 96h inconclusive, Pf growth 48h inconclusive
Cc1ccc(/C=C\c2nccc3c2[nH]c2ccccc23)cc1	Pf growth 96h inconclusive, Pf growth 48h 2.6µM (no result: Sm TGR block)
COc1cccc(C2c3[nH]c4ccccc4c3CCN2CCCn2cccn2)c1 (stereo unspecified)	Pf growth 96h inconclusive, Pf growth 48h inconclusive
O=S(=O)(Nc1cc(C(F)(F)F)ccc1N1CCOCC1)c1ccc2ccccc2c1	Pf growth 96h 13µM, Pf growth 48h inconclusive
CCCCN(CC)CCCNC(=O)c1cc2cc3ccc(C)cc3nc2o1	none
CC(=O)N1CCN(S(=O)(=O)c2ccc(C)cc2)C1c1ccc(N(C)C)cc1 (stereo unspecified)	none (no result: Pf growth 48h)
CCOc1ccc(N(C)S(=O)(=O)c2ccc(C)c(C(=O)Nc3nnc(C4CC4)s3)c2)cc1	Pf growth 96h inconclusive, Pf growth 48h 4.15µM
Cc1ccccc1C1c2[nH]c3ccccc3c2C[C@H]2C(=O)N(C3CCN(Cc4ccccc4)CC3)CC(=O)N12 (stereo partly specified)	Pf growth 96h 0.33µM, Pf growth 48h 3.3µM
COc1ccc(CCNC2CC(=O)N(N(C)C)C2=O)cc1OC (stereo unspecified)	none
Cc1sc2ncnc(N3CCC(C(=O)Nc4ccc(Cl)c(Cl)c4)CC3)c2c1C	Pf growth 96h inconclusive, Pf growth 48h 13µM
CC(=O)Nc1ccc2c(c1)nc(C)n2Cc1ccccc1	Pf growth 96h 0.41µM, AmpC detergent inconclusive
O=C(NCCc1ccccc1)C1(c2ccccc2)CCCC1	Pf growth 96h 13.1µM, AmpC detergent inconclusive
COc1ccc(C2/C=C\CN(S(=O)(=O)/C=C/c3ccccc3)[C@H](Cc3ccccc3)C(=O)N2Cc2ccc(F)cc2)cc1 (stereo partly specified)	Pf growth 96h inconclusive, Sm TGR block 22µM, Pf growth 48h inconclusive
Cc1ccc(-n2c(Cc3cccn3C)nnc2SCC(=O)NCc2ccc3c(c2)OCO3)cc1	Pf growth 96h inconclusive, AmpC detergent inconclusive, Pf growth 48h inconclusive
CCCn1c(=O)c2sccc2n2c(CCCC(=O)Nc3cccc(CC)c3)nnc12	none (no result: Pf growth 96h, AmpC no deterg, SARS PLpro yeast, Pf growth 48h)
COc1ccccc1C1CN(c2ccccc2)N=C1c1cccs1 (stereo unspecified)	none (no result: Pf growth 48h)
COc1ccc(S(=O)(=O)N2CCN(C(=O)COc3ccccc3)CC2)cc1	Pf growth 96h 7.38µM
O=C(/C=C/c1ccc([N+](=O)[O-])cc1)NCc1cccnc1	none
CCCn1nc(C(=O)Nc2nc(-c3ccccn3)cs2)c2ccccc2c1=O	Pf growth 96h 4.1µM, AmpC detergent inconclusive, Pf growth 48h 4.1µM
CC(C)c1nnc(NC(=O)c2ccc(N3C(=O)CCC3=O)cc2)s1	AmpC detergent inconclusive
COc1cccc(C2CNC3(CCCC(C)C3)c3[nH]c4ccccc4c32)c1OC (stereo unspecified)	Pf growth 96h 9.3µM (no result: Pf growth 48h)
CSCCC(NC(=O)CCC(=O)OCC(=O)[C@@]1(O)CCC2[C@@H]3CCC4=CC(=O)C=C[C@]4(C)C3[C@@H](O)C[C@@]21C)C(=O)O (stereo partly specified)	Pf growth 96h inconclusive, Pf growth 48h 5.2µM
CCN(CC)CCCNC(=O)c1cc(-c2ccccc2)c(N2CCCCC2)s1	Pf growth 96h inconclusive
CN(C)Cc1cc(C(C)(C)C)cc(C(C)(C)C)c1O	none
Cc1cc(N2C(=O)C(O)=C(C(=O)c3cc4ccccc4o3)C2c2cccs2)no1 (stereo unspecified)	Sm TGR block 56µM
Cc1cc(C)n(-c2ncnc3sc4c(c23)CCCC4)n1	Pf growth 96h 13.1µM, AmpC detergent inconclusive
CCC(C)(C)NC(=O)C(c1ccc(O)cc1)N(CCOC)C(=O)CCC(=O)Nc1nccs1 (stereo unspecified)	Pf growth 48h 2.9µM
O=S(=O)(c1ccccc1)N1CCN(Cc2c(O)ccc3ccccc23)CC1	none (no result: Pf growth 96h, Sm TGR block, AmpC detergent, Pf growth 48h)
O=S(=O)(NC1c2cccc3cccc(c23)C1N1CCN(CCO)CC1)c1ccccc1 (stereo unspecified)	Pf growth 48h 15µM
COC(=O)c1ccc2c(c1)C(C)(C)C(/C=C/c1ccc(OC)c(OC)c1OC)=[N+]2C	Pf growth 96h 2.3µM, AmpC detergent inconclusive, Pf growth 48h 2.3µM
